Laboratory results reported in paper PMC7862700, “An all-to-all approach to the identification of sequence-specific readers for epigenetic DNA modifications on cytosine”.

What was measured:
Assay in all cases: DAPPL (digital affinity profiling via proximity ligation, sequencing); 10 mM Tris-HCl pH 7.5, 50 mM NaCl, 1 mM DTT, 4% glycerol, room temperature, 30 min; GST-TFs on glutathione beads, 16-mer random dsDNA library, 0.1% formaldehyde crosslink after washing; high values mean tight binding
[1] = biological target: T1, FLI1 (Homo sapiens, UniProt Q01543 1-452); settings: protein: recombinant; tags: N-terminal GST; dsDNA, one strand shown
T1 sequence: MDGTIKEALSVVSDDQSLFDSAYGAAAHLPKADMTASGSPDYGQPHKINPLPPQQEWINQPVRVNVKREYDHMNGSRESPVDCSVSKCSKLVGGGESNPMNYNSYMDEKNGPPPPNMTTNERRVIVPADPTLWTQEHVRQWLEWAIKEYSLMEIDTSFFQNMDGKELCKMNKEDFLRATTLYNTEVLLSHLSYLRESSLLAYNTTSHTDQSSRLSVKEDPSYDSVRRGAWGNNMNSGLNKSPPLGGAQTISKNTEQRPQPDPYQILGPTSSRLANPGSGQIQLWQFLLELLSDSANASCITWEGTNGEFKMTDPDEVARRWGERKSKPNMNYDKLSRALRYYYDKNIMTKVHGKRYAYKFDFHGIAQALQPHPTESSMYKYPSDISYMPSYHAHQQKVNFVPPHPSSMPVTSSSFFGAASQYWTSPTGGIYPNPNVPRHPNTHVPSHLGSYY
In short: (§1)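 Pools of DNA-barcoded human transcription factors, expressed in yeast as GST fusions on glutathione beads and combined with a tag-only sample, were incubated with 200 nmole of a 16-mer random double-stranded DNA library. Incubation took 30 min at room temperature in Tris/NaCl/DTT/glycerol buffer and was followed by washing, 0.1% formaldehyde crosslinking, proximity ligation (BsaI/T4 ligase, 1 h, 37 °C), PCR amplification and sequencing on an Illumina NextSeq500. Binding signal is the ratio of a hexamer's read frequency for a factor to its frequency for the tag-only sample.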

[2] = biological target: T2, ELK1 (Homo sapiens, UniProt P19419 1-428); settings: protein: recombinant; tags: N-terminal GST; dsDNA, one strand shown
T2 sequence: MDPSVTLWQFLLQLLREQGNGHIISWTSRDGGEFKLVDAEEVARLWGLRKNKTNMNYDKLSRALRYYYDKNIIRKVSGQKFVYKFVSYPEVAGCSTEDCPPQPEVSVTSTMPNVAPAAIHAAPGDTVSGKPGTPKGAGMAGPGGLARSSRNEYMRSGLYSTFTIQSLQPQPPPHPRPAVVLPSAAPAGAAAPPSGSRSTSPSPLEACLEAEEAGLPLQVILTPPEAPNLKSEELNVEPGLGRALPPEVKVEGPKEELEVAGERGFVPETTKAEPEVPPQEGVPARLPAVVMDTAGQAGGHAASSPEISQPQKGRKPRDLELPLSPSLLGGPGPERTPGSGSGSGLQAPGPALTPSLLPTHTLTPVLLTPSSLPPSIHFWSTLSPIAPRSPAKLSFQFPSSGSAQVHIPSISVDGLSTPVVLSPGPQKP
In short: as §1

[3] = biological target: T3, GABPA (Homo sapiens, UniProt Q06546 1-454); settings: protein: recombinant; tags: N-terminal GST; dsDNA, one strand shown
T3 sequence: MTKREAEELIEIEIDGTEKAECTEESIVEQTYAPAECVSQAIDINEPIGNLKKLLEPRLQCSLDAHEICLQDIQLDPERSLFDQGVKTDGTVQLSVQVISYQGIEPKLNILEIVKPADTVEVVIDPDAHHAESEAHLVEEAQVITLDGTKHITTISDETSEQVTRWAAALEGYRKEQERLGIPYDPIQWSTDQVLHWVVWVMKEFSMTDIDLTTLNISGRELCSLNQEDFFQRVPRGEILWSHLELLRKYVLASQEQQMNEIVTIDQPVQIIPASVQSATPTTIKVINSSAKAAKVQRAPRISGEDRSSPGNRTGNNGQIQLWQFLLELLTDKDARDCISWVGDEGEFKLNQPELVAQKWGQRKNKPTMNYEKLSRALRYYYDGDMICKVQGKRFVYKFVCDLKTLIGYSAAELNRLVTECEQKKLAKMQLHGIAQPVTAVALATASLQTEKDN
In short: as §1

[4] = biological target: T4, ERG (Homo sapiens, UniProt P11308 1-479); settings: protein: recombinant; tags: N-terminal GST; dsDNA, one strand shown
T4 sequence: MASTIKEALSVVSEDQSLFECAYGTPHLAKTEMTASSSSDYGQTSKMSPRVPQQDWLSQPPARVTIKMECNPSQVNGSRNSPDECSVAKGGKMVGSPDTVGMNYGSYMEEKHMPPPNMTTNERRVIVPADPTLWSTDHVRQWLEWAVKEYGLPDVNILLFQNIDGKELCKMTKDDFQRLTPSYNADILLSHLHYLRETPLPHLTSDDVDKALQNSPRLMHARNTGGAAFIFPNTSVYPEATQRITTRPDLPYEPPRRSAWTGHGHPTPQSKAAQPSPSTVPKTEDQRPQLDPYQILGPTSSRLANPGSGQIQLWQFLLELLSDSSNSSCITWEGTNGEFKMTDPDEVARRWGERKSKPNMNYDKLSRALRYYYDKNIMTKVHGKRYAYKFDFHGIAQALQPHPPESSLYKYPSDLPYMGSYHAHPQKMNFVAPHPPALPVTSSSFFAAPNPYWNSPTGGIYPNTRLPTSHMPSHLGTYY
In short: as §1

[5] = biological target: ELF1 (Homo sapiens, UniProt P32519 1-619); settings: protein: recombinant; tags: N-terminal GST; dsDNA, one strand shown
ELF1, sequence (P32519 whole entry): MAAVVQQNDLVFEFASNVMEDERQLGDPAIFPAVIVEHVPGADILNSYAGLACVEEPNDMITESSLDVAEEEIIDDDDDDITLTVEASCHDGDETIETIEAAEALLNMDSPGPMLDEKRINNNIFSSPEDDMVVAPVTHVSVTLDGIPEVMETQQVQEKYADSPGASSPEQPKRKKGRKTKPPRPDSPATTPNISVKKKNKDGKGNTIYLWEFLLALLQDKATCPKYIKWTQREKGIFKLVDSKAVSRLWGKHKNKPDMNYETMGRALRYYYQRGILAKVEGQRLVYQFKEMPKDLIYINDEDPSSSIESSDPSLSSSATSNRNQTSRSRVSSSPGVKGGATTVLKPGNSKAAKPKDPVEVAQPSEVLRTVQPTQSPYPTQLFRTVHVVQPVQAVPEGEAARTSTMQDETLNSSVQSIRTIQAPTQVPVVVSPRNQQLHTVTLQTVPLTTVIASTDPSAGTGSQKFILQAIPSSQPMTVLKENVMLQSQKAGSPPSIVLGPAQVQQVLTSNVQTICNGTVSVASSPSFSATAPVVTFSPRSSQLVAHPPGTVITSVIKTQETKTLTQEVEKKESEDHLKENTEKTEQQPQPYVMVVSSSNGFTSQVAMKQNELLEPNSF
In short: as §1

[6] = biological target: T5, EHF (Homo sapiens, UniProt Q9NZC4 1-300); settings: protein: recombinant; tags: N-terminal GST; dsDNA, one strand shown
T5 sequence: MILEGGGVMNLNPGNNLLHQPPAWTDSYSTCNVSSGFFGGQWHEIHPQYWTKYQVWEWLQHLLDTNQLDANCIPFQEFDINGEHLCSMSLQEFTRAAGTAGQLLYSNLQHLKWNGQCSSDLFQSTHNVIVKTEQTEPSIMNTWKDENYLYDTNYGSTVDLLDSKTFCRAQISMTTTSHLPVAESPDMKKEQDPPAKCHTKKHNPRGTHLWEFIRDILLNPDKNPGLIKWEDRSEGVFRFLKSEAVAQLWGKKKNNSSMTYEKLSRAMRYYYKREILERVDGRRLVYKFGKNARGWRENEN
In short: as §1

[7] = biological target: SPI1 (Homo sapiens, UniProt P17947 1-270); settings: protein: recombinant; tags: N-terminal GST; dsDNA, one strand shown
In short: as §1

[8] = biological target: SPIB (Homo sapiens, UniProt Q01892 1-262); settings: protein: recombinant; tags: N-terminal GST; dsDNA, one strand shown
SPIB, sequence (Q01892 whole entry): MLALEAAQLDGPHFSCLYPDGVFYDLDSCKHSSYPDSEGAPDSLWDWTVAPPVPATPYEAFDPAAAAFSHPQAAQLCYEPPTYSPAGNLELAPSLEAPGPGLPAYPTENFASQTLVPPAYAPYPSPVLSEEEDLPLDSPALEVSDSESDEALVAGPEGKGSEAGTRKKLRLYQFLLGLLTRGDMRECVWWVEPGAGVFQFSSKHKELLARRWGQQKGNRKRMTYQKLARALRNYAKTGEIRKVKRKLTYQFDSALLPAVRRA
In short: as §1

[9] = biological target: T6, ELK3 (Homo sapiens, UniProt P41970 1-407); settings: protein: recombinant; tags: N-terminal GST; dsDNA, one strand shown
T6 sequence: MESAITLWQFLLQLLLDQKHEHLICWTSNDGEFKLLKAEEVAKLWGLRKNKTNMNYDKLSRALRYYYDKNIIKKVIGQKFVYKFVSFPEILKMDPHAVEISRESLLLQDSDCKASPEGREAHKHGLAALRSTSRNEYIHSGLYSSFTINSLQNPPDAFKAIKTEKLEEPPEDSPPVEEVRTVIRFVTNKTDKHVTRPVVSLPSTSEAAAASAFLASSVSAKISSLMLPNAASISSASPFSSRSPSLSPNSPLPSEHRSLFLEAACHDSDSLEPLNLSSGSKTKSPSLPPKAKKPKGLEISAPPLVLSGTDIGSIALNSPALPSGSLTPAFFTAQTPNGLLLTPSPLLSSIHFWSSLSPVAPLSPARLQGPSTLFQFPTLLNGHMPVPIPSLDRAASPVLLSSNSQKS
In short: as §1

[10] = biological target: T7, FEV (Homo sapiens, UniProt Q99581 1-238); settings: protein: recombinant; tags: N-terminal GST; dsDNA, one strand shown
T7 sequence: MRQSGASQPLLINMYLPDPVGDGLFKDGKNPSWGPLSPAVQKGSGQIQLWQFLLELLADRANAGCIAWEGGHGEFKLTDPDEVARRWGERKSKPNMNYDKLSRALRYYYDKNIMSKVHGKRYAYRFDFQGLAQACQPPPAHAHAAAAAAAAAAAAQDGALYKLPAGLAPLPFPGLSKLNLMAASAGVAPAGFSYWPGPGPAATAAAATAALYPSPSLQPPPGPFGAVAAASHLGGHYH
In short: as §1

[11] = biological target: ETV5 (Homo sapiens, UniProt P41161 1-510); settings: protein: recombinant; tags: N-terminal GST; dsDNA, one strand shown
ETV5, sequence (P41161 whole entry): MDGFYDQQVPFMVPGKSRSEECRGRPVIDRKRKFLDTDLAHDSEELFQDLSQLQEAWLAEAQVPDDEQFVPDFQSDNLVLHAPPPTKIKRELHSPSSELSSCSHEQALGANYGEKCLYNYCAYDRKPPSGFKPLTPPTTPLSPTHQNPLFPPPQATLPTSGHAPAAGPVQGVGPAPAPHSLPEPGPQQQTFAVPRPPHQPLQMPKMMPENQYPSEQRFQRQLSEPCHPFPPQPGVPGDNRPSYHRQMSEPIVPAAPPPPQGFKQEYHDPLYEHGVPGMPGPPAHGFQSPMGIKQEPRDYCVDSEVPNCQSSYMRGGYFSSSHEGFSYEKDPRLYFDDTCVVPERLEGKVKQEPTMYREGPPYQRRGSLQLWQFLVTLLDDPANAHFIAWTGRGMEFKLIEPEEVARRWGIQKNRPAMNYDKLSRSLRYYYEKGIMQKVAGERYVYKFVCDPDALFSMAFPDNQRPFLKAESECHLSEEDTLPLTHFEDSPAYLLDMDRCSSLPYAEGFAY
In short: as §1

[12] = biological target: HSF1 (Homo sapiens, UniProt Q00613 1-529); settings: protein: recombinant; tags: N-terminal GST; chain copies: 3; dsDNA, one strand shown
HSF1, sequence (Q00613 whole entry): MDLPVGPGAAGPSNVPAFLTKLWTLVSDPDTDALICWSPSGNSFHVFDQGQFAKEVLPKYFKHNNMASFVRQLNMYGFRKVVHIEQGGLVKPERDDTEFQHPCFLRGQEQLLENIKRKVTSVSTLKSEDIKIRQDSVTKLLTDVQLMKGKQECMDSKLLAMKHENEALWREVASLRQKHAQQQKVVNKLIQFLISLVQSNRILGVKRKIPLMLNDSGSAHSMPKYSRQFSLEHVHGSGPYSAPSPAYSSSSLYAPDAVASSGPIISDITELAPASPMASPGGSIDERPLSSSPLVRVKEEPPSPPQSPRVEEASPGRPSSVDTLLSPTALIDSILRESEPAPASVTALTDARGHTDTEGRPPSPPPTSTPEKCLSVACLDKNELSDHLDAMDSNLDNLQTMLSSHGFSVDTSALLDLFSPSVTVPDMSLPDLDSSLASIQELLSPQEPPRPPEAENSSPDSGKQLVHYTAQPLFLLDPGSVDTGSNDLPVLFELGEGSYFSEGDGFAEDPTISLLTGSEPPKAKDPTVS
In short: as §1

[13] = biological target: T8, SPIC (Homo sapiens, UniProt Q8N5J4 1-248); settings: protein: recombinant; tags: N-terminal GST; dsDNA, one strand shown
T8 sequence: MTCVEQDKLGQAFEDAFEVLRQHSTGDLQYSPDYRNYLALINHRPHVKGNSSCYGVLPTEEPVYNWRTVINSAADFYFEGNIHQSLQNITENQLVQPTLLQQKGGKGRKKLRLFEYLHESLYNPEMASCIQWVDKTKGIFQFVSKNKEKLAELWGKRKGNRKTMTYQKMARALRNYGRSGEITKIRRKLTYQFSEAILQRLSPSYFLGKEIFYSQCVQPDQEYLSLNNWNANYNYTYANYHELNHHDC
In short: as §1

[14] = biological target: ELF4 (Homo sapiens, UniProt Q99607 1-663); settings: protein: recombinant; tags: N-terminal GST; dsDNA, one strand shown
ELF4, sequence (Q99607 whole entry): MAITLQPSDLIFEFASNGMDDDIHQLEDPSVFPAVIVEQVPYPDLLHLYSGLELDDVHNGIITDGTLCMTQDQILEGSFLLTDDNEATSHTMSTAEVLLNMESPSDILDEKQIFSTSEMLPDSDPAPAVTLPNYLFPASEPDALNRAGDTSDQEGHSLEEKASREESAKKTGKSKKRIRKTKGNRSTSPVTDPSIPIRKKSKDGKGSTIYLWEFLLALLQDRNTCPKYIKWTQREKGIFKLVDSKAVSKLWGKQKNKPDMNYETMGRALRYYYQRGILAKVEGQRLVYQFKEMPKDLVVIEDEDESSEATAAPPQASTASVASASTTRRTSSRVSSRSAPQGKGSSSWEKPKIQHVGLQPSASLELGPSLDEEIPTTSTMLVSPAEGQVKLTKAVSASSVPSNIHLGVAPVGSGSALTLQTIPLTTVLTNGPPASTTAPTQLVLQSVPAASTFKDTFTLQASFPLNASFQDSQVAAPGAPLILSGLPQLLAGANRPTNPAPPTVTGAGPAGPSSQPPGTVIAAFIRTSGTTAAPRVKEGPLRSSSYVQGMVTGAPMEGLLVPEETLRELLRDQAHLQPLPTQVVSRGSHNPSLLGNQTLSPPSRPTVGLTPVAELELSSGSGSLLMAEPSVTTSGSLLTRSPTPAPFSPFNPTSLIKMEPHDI
In short: as §1

[15] = biological target: T9, ELK4 (Homo sapiens, UniProt P28324-2 1-405); settings: protein: recombinant; tags: N-terminal GST; dsDNA, one strand shown
T9 sequence: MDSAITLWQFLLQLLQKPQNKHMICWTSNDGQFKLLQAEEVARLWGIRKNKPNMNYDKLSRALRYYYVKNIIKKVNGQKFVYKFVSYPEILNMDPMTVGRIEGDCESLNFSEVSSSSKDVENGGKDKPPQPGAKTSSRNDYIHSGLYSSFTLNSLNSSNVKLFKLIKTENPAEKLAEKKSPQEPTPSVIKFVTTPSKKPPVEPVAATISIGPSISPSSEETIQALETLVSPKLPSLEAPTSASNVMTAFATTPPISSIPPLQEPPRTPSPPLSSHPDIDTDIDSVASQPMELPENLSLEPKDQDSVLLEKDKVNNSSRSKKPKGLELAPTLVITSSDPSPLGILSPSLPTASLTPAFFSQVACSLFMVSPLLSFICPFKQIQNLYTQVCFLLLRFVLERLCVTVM
In short: as §1

[16] = biological target: T10, ETV2 (Homo sapiens, UniProt O00321 1-342); settings: protein: recombinant; tags: N-terminal GST; dsDNA, one strand shown
T10 sequence: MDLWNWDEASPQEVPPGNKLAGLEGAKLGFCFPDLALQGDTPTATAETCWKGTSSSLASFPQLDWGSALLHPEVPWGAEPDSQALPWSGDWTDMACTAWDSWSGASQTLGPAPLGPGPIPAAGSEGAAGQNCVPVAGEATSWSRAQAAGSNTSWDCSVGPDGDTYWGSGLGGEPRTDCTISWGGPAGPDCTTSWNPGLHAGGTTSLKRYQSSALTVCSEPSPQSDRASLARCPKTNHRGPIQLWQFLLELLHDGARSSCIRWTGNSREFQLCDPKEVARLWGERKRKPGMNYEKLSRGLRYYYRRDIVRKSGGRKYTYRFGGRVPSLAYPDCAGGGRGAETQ
In short: as §1

[17] = biological target: T11, ELF3 (Homo sapiens, UniProt P78545 1-371); settings: protein: recombinant; tags: N-terminal GST; dsDNA, one strand shown
T11 sequence: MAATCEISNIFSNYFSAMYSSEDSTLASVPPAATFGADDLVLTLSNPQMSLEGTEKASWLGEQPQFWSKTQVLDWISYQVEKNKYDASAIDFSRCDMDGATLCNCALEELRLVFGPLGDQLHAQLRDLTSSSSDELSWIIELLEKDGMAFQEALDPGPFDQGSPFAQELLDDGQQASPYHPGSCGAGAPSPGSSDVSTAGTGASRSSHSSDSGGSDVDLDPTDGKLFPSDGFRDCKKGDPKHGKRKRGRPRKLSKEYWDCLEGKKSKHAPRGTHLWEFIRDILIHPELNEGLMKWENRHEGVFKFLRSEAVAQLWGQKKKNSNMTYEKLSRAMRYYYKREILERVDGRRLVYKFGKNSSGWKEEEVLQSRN
In short: as §1

[18] = biological target: CRX (Homo sapiens, UniProt O43186 1-299); settings: protein: recombinant; tags: N-terminal GST; dsDNA, one strand shown
CRX, sequence (O43186 whole entry): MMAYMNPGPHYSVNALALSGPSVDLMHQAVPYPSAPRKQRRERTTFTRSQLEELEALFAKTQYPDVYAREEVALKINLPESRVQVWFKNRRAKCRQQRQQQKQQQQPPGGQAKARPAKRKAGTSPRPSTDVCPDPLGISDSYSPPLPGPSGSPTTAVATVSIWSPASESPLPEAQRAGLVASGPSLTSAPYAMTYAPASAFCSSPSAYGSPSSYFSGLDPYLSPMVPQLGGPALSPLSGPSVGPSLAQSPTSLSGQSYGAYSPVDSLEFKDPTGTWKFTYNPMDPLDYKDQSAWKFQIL
In short: as §1

[19] = biological target: ETV1 (Homo sapiens, UniProt P50549 1-477); settings: protein: recombinant; tags: N-terminal GST; dsDNA, one strand shown
ETV1, sequence (P50549 whole entry): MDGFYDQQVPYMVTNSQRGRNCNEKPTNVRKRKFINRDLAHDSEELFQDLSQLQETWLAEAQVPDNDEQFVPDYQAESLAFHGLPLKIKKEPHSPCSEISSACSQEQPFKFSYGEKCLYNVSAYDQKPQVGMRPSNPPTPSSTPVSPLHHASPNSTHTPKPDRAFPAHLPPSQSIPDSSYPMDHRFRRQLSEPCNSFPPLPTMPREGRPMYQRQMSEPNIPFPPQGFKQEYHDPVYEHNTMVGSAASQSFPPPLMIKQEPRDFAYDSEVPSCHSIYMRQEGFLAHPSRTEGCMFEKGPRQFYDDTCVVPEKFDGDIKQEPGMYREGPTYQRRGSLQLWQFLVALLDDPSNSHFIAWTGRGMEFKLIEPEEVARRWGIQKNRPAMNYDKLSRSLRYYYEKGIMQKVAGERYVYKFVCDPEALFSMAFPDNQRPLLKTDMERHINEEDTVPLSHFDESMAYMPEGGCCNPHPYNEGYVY
In short: as §1

CTGGAT
binding signal [1]: 1.31 fold enrichment (6-mer frequency, TF over GST control) | binding signal [2]: 1.19 fold enrichment (6-mer frequency, TF over GST control) | binding signal [3]: 1.38 fold enrichment (6-mer frequency, TF over GST control) | binding signal [4]: 1.38 fold enrichment (6-mer frequency, TF over GST control) | binding signal [5]: 1.36 fold enrichment (6-mer frequency, TF over GST control) | binding signal [6]: 1.32 fold enrichment (6-mer frequency, TF over GST control) | binding signal [7]: 1.25 fold enrichment (6-mer frequency, TF over GST control) | binding signal [8]: 1.36 fold enrichment (6-mer frequency, TF over GST control) | binding signal [9]: 1.31 fold enrichment (6-mer frequency, TF over GST control) | binding signal [10]: 1.38 fold enrichment (6-mer frequency, TF over GST control) | binding signal [11]: 1.4 fold enrichment (6-mer frequency, TF over GST control) | binding signal [12]: 2.19 fold enrichment (6-mer frequency, TF over GST control) | binding signal [13]: 1.34 fold enrichment (6-mer frequency, TF over GST control) | binding signal [14]: 1.35 fold enrichment (6-mer frequency, TF over GST control) | binding signal [15]: 1.35 fold enrichment (6-mer frequency, TF over GST control) | binding signal [16]: 1.41 fold enrichment (6-mer frequency, TF over GST control) | binding signal [17]: 1.41 fold enrichment (6-mer frequency, TF over GST control) | binding signal [18]: 2.05 fold enrichment (6-mer frequency, TF over GST control) | binding signal [19]: 1.47 fold enrichment (6-mer frequency, TF over GST control)
